Source: PubChem
KCC2 mod: KCC2 (human) Cl- transport modulation | KCC2 cells, thallium flux FluoZin-2 fluorescence | B-score of Tl+ flux slope (higher = more flux/activation; lower = inhibition) at 10 µM | hit rate 2.2% among 190,000 | AID 1456;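 active = thallium flux slope and its plate-corrected score both differing from the plate sample mean at a set confidence after two filtering rounds, in either direction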;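 also: slope of fluorescence scaled to starting intensity during 10 to 20 s after thallium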
Target sequence (Q9H2X9 whole entry, looked up): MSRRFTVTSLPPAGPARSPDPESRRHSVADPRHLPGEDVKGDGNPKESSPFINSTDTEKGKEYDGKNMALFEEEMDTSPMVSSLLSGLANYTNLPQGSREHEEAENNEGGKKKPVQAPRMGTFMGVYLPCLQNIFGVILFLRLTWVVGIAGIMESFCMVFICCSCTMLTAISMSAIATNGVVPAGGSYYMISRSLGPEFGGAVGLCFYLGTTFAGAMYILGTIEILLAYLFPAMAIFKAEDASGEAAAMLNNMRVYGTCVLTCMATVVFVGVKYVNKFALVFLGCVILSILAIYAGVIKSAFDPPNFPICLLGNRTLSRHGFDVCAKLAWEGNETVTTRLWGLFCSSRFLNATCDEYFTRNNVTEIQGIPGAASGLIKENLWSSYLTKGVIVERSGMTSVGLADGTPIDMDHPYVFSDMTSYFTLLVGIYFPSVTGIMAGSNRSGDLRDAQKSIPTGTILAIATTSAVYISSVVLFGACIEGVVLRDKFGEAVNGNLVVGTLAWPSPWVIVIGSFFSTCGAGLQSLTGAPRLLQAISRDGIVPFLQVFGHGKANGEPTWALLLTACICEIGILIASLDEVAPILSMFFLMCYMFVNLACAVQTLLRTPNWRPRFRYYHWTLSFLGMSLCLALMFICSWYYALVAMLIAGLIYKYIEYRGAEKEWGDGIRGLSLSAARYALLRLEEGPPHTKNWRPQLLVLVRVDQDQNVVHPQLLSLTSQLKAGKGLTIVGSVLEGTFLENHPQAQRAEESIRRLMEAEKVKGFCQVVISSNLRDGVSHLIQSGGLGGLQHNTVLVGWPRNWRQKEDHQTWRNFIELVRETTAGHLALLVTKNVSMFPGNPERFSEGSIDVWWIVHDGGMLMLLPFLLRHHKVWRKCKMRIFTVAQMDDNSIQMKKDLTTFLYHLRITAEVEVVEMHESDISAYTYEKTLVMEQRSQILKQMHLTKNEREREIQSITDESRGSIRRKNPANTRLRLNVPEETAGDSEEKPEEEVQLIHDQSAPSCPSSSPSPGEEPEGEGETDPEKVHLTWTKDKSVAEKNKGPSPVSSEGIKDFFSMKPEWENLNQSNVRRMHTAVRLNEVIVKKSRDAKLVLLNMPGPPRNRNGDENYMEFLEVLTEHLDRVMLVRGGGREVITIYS
WT yeast gro inh: growth inhibition of WT yeast, mitochondrial fusion screen. hit rate 2.1% among 190,000. mitochondrial fusion phenotypic screen, WT strain. inhibition, % at 10 µM; in the data active = inhibition above about 58%; tested in S. cerevisiae
L major viab: inhibitors of Leishmania major promastigote growth; Leishmania major promastigotes, resazurin fluorescence viability; inhibition, % at 10 µM; hit rate 9% among 200,000; in the data active = inhibition above about 50%;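 also: promastigotes grown with compound for 44 hours at 28 °C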
ROMK mod: human ROMK K+ channel modulation, primary screen | P48048 | Tet-inducible ROMK, thallium flux fluorescence; actives lie on both sides | B-score at 10 µM | hit rate 2% among 130,000;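 active = signal ratio slope over the read window, or its plate-corrected B-score, at least 3 SD from the plate mean, either direction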;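 also: B-score of the F/F0 ratio slope over 7 to 12 s after thallium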
m-calpain inh: inhibitors of pig calpain II; purified calpain II, fluorogenic peptide substrate, 30 min; inhibition, % at 16 µM; hit rate 0.37% among 220,000;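 active = inhibition above about 50%, limit read from the data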
ROMK retest: retested hit modulating human ROMK potassium channel; ROMK thallium flux, fluorescence ratio; stronger effect = lower value; hit rate 54% among 3,000; normalized thallium flux (F/F0 slope) at 10 µM; AID 1917; shares compounds with ROMK mod;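 active = Flux at 10 µM at least 3 SD below or above vehicle control mean in one or both replicates; inconclusive = no clear call, values can overlap the other calls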
* hit, by the source's call; i = inactive; ? = inconclusive; . = no result given. Hits are enriched below; roughly 12% of the tested compounds scored in any of these assays.

SMILES | KCC2 mod | WT yeast gro inh | L major viab | ROMK mod | m-calpain inh | ROMK retest
Cc1ccc(SCCNC(=O)/C=C/c2ccccc2Cl)cc1 | . | 2 | 2 | . | 20 | .
O=C(Cc1cccs1)NNC(=S)NCc1ccco1 | . | 4 | 3 | -9.4* | 3 | 0.078
CN1CCCN(C(=O)CC2(CC(=O)O)CCCCC2)CC1 | -0.85 | . | . | . | -6 | .
Cc1cccc(C)c1NC(=O)c1ccc(-c2ccc(Cl)cc2Cl)o1 | 0.12 | 46 | 91* | -2.9* | 16 | 0.052*
COc1cccc(NC(=O)/C=C/c2ccccc2[N+](=O)[O-])c1 | -1.5 | 6 | 27 | -0.28 | 3 | .
Cc1ccc(C)c(OCC(O)CN2CCC(CN3C(=O)c4cccc5cccc(c45)C3=O)CC2)c1 (centres undefined) | 0.73 | 37 | 100* | -4.7* | -8 | ?
CCN(CC)c1cc(C)c(C#N)c2nc3ccccc3n12 | -0.12 | . | . | . | -123 | .
COc1ccc(-c2cc(C(=O)N/N=C/c3ccc(OC)c(COCC(F)(F)C(F)F)c3)c3ccccc3n2)c(OC)c1 | -0.44 | -8 | 49 | 0.84 | -101 | .
O=C(CCCCCn1c(SCC(=O)c2ccccc2)nc2ccccc2c1=O)NCc1ccco1 | -0.36 | 10 | 2 | . | -19 | .
Cc1nnc2sc(-c3cccc4ccccc34)nn12 | -0.45 | 40 | -1 | -5.2* | -43 | 0.054*
COC(=O)c1ccc2c(=O)n(CCCCCC(=O)N3CCN(c4ccccc4)CC3)c(=O)[nH]c2c1 | -2.4 | -13 | 17 | . | -26 | 0.075
COc1cc(N2CCCC2)c(OC)cc1/C=C(/C#N)c1cccc(F)c1 | -0.88 | 37 | 3 | -2.4 | 1 | .
CC(OC(=O)c1ccc2ccccc2n1)C(=O)Nc1ccc(N2CCOCC2)cc1 (centres undefined) | . | -20 | -3 | -0.032 | 15 | .
Cc1cc(C)c2cc(CN(CCCN(C)C)C(=S)NCc3ccccc3)c(=O)[nH]c2c1 | -0.052 | 8 | 100* | -3.7* | -44 | 0.054*
CSc1ccc(/C=N/NC(=O)c2ccccc2Cl)cc1 | -0.058 | -8 | 4 | 2.6 | -13 | .
CC(=O)c1ccc(NC(=O)C(C)n2c3ccccc3c3nc(=O)cc(C)n32)cc1 (centres undefined) | 0.054 | . | . | -0.41 | 11 | .
O=C(COc1ccccc1)NCC(=O)NC1CCCCC1 | -0.031 | -4 | -4 | 0.98 | 32 | .
NCCOc1ccccc1OCCN | 0.4 | -10 | -4 | 0.16 | -20 | .
Cc1nn(C)c(Cl)c1CN1CCCC(CCC(=O)NCc2ccccc2F)C1 (centres undefined) | 0.071 | 1 | 37 | 0.049 | -34 | .
O=[N+]([O-])c1ccc(N2CCN(C(=S)c3cccc([N+](=O)[O-])c3)CC2)cc1 | 0.013 | . | . | -3.1* | -27 | 0.065*
O=C(Nc1nnc(-c2ccc3c(c2)CCCC3)o1)C1CCCCC1 | 0.76 | 21 | 38 | . | -8 | .
O=S(=O)(/C(=C/c1ccc(C(F)(F)F)cc1)c1nc2ccccc2[nH]1)c1ccccc1 | -0.057 | 3 | 100* | -4.3* | -20 | 0.051*
OCCN1CCN(c2ncnc3c2c(-c2ccccc2)cn3-c2ccc(F)cc2)CC1 | -0.61 | 6 | 22 | -0.78 | -63 | .
COc1ccc(N2CCN(C(=O)c3ccc(N(C)S(=O)(=O)c4ccc(OC)cc4)cc3)CC2)cc1 | 0.055 | 30 | 23 | -14* | 37 | ?
CCC(=O)NC(=S)Nc1cccc(C(C)=O)c1 | 0.56 | -6 | -5 | . | -26 | .
SMILES | KCC2 mod | WT yeast gro inh | L major viab | ROMK mod | m-calpain inh | ROMK retest
O=S(=O)(c1ccc(Oc2ccc(Cl)cc2)c(S(=O)(=O)N2CCCCC2)c1)N1CCCCC1 | 0.22 | 12 | 2 | . | 44 | 0.064*
C/C(=N\NC1=NCCN1)c1ccc(Cl)cc1 | 0.2 | . | . | . | 21 | .
O=c1c2ccccc2nc(/C=C/c2ccc([N+](=O)[O-])o2)n1CCCO | . | 65* | 101* | -3.1* | -52 | 0.052*
N#Cc1cc(C(=O)c2ccccc2O)cn(-c2nccs2)c1=O | i | 23 | -17 | -8.4* | -16 | 0.025*
O=C(CSc1c2c(nc3cc(Cl)ccc13)CCCC2)NCCCN1CCOCC1 | 0.57 | 2 | 32 | -1.8* | 21 | 0.081
CC(C)C(=O)N1CCC(c2nc(-c3ccc(S(=O)(=O)N4CCN(C)CC4)cc3)no2)CC1 | -0.35 | -10 | -1 | 0.044 | -8 | 0.09
CC(C)CNC(=O)COC(=O)c1ccc(F)cc1Cl | 0.31 | -9 | -8 | 0.54 | -10 | .
